ST2 IL33 inh – blocks human ST2 binding to IL-33; Q01638; AlphaLISA ST2-Fc/biotin-IL-33 interaction, 1 h; inhibition, % for hits at 17 µM; 78,000 tested, 2.3% active; AID 1259354; in the data active means inhibition above about 30%
Target sequence (Q01638 whole entry, looked up): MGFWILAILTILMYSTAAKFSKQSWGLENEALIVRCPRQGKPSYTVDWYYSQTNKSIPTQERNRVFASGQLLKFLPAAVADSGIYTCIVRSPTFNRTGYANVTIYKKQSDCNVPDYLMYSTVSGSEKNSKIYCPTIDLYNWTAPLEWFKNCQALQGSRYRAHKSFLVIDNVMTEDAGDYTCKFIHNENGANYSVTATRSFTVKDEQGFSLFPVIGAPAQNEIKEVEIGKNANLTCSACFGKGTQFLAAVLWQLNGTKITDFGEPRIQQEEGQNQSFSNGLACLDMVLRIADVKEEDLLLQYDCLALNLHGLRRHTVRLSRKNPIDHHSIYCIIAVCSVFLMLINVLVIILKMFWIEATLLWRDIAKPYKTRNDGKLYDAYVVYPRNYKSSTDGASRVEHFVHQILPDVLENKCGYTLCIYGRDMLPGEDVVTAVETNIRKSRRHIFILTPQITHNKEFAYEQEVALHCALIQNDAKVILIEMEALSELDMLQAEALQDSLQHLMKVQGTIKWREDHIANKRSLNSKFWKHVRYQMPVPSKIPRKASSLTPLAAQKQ
Of the large screens only hits and unclear results are named; the others gave an inactive call; ! = not confirmed by another sample. Shown is part of a subset that was picked to be rich in hits.

COc1ccc(NCCNC(=O)c2ccc(Cl)cc2)c([N+](=O)[O-])c1	ST2 IL33 inh 32.0%
Cc1ccc(S(=O)(=O)N(CC(=O)Nc2cccnc2)c2ccccc2F)cc1	none
CC(C)(C)c1nnc(Nc2ccc(Cl)cc2)[nH]c1=O	none
CN1CCC(N2CCCC(C(=O)N3Cc4ccccc4C3)C2)CC1 (stereo not drawn)	none
CC(=O)C1=NN(c2ccccc2)C2C(=O)N(c3cccc(Cl)c3)C(=O)C12 (stereo not drawn)	none
COc1ccc(Nc2ncnc3nc[nH]c23)cc1OC	none
CN(C(=O)Cn1c(=O)n(-c2ccc(F)cc2F)c(=O)c2sccc21)c1ccccc1	ST2 IL33 inh 47%
CNC(=O)C(=O)Nc1cccc(Br)c1	none
CCN1CCN(C(=O)c2cn(Cc3ccccc3Cl)nn2)[C@@H](C)C1=O	none
Cn1c(=O)c2c(nc(NCCCO)n2Cc2cccc3ccccc23)n(C)c1=O	none
CCN(C(=O)c1cc(C)oc1-c1ccccc1)C(C)CO (stereo not drawn)	none
Nc1nccc(-c2cccc3ccnn23)n1	none
COc1ccc(NC2=CC(=NS(=O)(=O)c3ccc(C)cc3)c3ccccc3C2=O)cc1	ST2 IL33 inh 92.0%
Cc1ccc(CN2CCCN(CC(=O)NC(C)CCc3ccccc3)S2(=O)=O)cc1 (stereo not drawn)	none
CC(=O)c1ccc(NC(=O)c2ccccc2F)cc1	none
CCCN1CCN(c2ncnc3sc(C(=O)O)c(C)c23)CC1	none
COc1ccc2oc(=Nc3cccc(C#N)c3)c(C(=O)NC(C)=O)cc2c1	none
Cc1nc(CCNC(=O)c2cnn(-c3ccccn3)c2C)sc1C	none
CCS(=O)(=O)N1CCN(c2cc(-c3ccc(F)cc3)ncn2)CC1	none
C=C(C)COc1ccc2cc(-c3nc4ccccc4s3)c(=O)oc2c1	none
CCCOc1cc(C)c2c(c1C)C[C@H]([C@H](C)C(=O)O)CC2	none
CCOc1ccc(N=c2scc(-c3ccc(C)cc3)n2C)cc1	ST2 IL33 inh 43.0%
O=C(O)c1cccn1Cc1ccccc1Cl	none
CC(C)c1ccc(C(=O)CSc2ncn[nH]2)cc1	ST2 IL33 inh 30%
CCOC(=O)C1CCN(C(=O)c2cccn3c(=O)c4sccc4nc23)CC1	none
COc1ccc(N2CN=c3s/c(=C\c4cccc([N+](=O)[O-])c4)c(=O)n3C2)cc1	ST2 IL33 inh 33%
O=C(CSc1ncn[nH]1)Nc1cc(C(F)(F)F)ccc1Cl	none
CSc1cccc(-n2c(CCN)n[nH]c2=O)c1	none
Cc1ccc(-c2nc(-c3ccncc3)no2)cc1C	none
Cc1nn(C(=O)c2ccc([N+](=O)[O-])cc2)c(C)c1Sc1ccccc1	ST2 IL33 inh 42%
COc1ccccc1/C=C1/SC(N2CCN(C)CC2)=NC1=O	none
CCOC(=O)c1sc(=Nc2ccc(C)cc2)n(CCN2CCOCC2)c1C	none
Cc1ccc(NCN2C(=O)S/C(=C/c3ccccc3)C2=O)cc1Cl	none
CC1CCN(C(=O)c2nn3c(c2Cl)NC(c2ccco2)CC3C(F)(F)F)CC1 (stereo not drawn)	none
C=CCOCCN1C(=O)C2C3c4ccccc4C(c4ccccc43)C2C1=O (stereo not drawn)	none
O=C1CSC(c2ccc(Cl)cc2)N1c1ccc(F)c(Cl)c1 (stereo not drawn)	none
OCCNc1cc(-n2cccn2)ncn1	none
CCOc1ccccc1/C=C1\N=C(c2ccc(Cl)cc2)OC1=O	none
O=C(Cn1c2ccccc2c(=O)c2ccccc21)Nc1ccccc1C(F)(F)F	ST2 IL33 inh 39.0%
COc1cc(/C=C/C(=O)O)cc(OC)c1OC	none
O=C(NC[C@H]1O[C@@H](CC(=O)N2CCc3ccccc32)[C@H](O)[C@@H]1O)c1ccco1	none
CC1(C)CCCC2(C)C3=C(C(=O)OC3O)C(O)CC12 (stereo not drawn)	none
O=C1OC(c2ccc(Cl)c([N+](=O)[O-])c2)=N/C1=C\c1cccc(C(F)(F)F)c1	none
CCO[C@H]1COC[C@@H]1NC(=O)c1cc(-c2ccccc2Cl)oc1C	none
CC(=O)Nc1ccccc1/C=C/c1ccc2c(C)ccc(O)c2n1	none
CCc1ccc(CN(C)Cc2cnc3c(-c4ccccc4)cnn3c2)nc1	none
O=[N+]([O-])C([N+](=O)[O-])=S(c1ccccc1)c1ccccc1	none
COc1ccc(-c2nc3c4c5c(sc4ncn3n2)CCCCC5)cc1OC	none
CCc1ccc(NS(=O)(=O)c2ccc(Br)s2)cc1	none
COc1ccc2c(c1OC)C(=O)OC2Nc1cc(C(F)(F)F)ccc1Cl (stereo not drawn)	none
COc1ccc(-c2csc(=Nc3ccccc3)n2CCCN(C)C)cc1	ST2 IL33 inh 44%
Cn1c(SCc2ccc([N+](=O)[O-])cc2)nnc1-c1ccc(NC(=O)c2ccccc2Cl)cc1	none
COc1cc(/C=c2\sc3n(c2=O)CN(c2ccc(C)cc2)CN=3)c([N+](=O)[O-])cc1OC	ST2 IL33 inh 38%
CCOC(=O)c1cnc2c(ccc3ccccc32)c1Nc1ccc2c(c1)OCCO2	none
Cc1cc(C)n(-c2cccc(CN3CCC(O)(Cc4cc(-c5ccccc5)no4)CC3)c2)n1	none
CCCCc1nc(N2CCCC2)c(C#N)c2c1COC(C)(C)C2	none
Cc1ccc(C(=O)c2c[nH]c3ccc(Br)cc3c2=O)cc1	ST2 IL33 inh 33%
COc1ccc(Cl)cc1C(=O)Nc1ccc(Nc2nc(C)cc(N(C)C)n2)cc1	ST2 IL33 inh 33%
COc1ccc(N(N)Cc2ccccc2)cc1	ST2 IL33 inh 50%
COc1ccccc1/C=C1\N=C(c2cccc([N+](=O)[O-])c2)OC1=O	none
C=C(C)CNC(=O)c1ccc2oc(CCCC)nc2c1	none
COc1ccc(-c2noc([C@@H]3C[C@H](NS(=O)(=O)c4cccs4)CN3C)n2)cc1	ST2 IL33 inh 41.0%
Cc1ccn2cc(-c3cccc(NC(=O)c4cc5cc(Br)ccc5oc4=O)c3)nc2c1	none
Cc1cccc2[nH]c(CCN(C)C(=O)c3cc(C4CC4)[nH]n3)nc12	none
C#CCOc1c(Br)cc(C=O)cc1OCC	none
CNC(=O)N1C(=O)C(=O)c2ccccc21	none
Cc1cccc(-c2ccc(C(=O)O)o2)c1Cl	none
COc1ccccc1/C=C/C1=NC(=C\c2ccc(Cl)cc2Cl)/C(=O)O1	none
Cc1ccccc1-n1nc([N+](=O)[O-])c(=NCc2ccc3c(c2)OCO3)n1O	none
O=C(Nc1cc(-c2nc3ccccc3s2)ccc1Cl)c1ccco1	ST2 IL33 inh 39.0%
COc1ccc(C(=O)N2CCC(C(O)c3cccs3)CC2)o1 (stereo not drawn)	none
O=C(CN1C(=O)COc2ccc(S(=O)(=O)N3CCCC3)cc21)NCc1ccc(F)cc1	none
O=C(CCc1nc(-c2ccccc2F)no1)N1CCN(c2ccccc2)CC1	none
Cc1ccc(C(=O)Nc2c3c(nn2-c2ccccc2C)CSC3)cc1C	none
Cc1ccc(-c2csc(/C(C#N)=C/c3ccc(Br)o3)n2)c(C)c1	ST2 IL33 inh 60%
Cc1cc(N(C)C)nc(Nc2ccc(NC(=O)c3c(F)cccc3F)cc2)n1	none
COc1cccc2cc(C(=O)NC(C)=O)c(=Nc3cccc(F)c3)oc12	none
Cc1ccccc1C(=O)N1CCN(c2ccc([N+](=O)[O-])c(N3CCOCC3)c2)CC1	none
Cc1ccc(N2C(=O)CC(Sc3ncn[nH]3)C2=O)cc1C (stereo not drawn)	ST2 IL33 inh 36.0%
O=C1N=C(N2CCCC2)S/C1=C/c1cccc(O)c1	none
O=C(NC(Nc1ccc(C(F)(F)F)cc1Cl)C(Cl)(Cl)Cl)c1cccnc1 (stereo not drawn)	ST2 IL33 inh 63.0%
O=C(NC1CCCNC1)c1cc(COc2cccc(C(F)(F)F)c2)[nH]n1 (stereo not drawn)	none
Cc1cc(C)nc(NC(=O)COc2ccc([N+](=O)[O-])cc2)n1	none
COc1ccc(/C=C2\C=C(c3ccc(Cl)cc3)OC2=O)c(C)c1	none
OCCN(Cc1ccccc1)Cc1ccccc1	none
